The text below walks through data of PubChem BioAssay (Tox21).

The target of assay [1] is Thyrotropin-releasing hormone receptor (Homo sapiens) (UniProt P34981). The experiment in a line: qHTS assay to identify small molecule agonists of the thyrotropin-releasing hormone receptor (TRHR) signaling pathway (AID 1346891; calls by dose curve; also: series mostly up to about 58 µM). In a few lines:
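HEK293 cells expressing TRHR plated 18 h at 37 C/5% CO2, calcium dye-loaded 2 h at 37 C, then compound added (agonist mode); kinetic calcium fluorescence read 3 min at 1 s intervals; 15 concentrations in triplicate.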
On the technique in general: Quantitative high-throughput screening tests each substance at several concentrations.

Assay [2] is described as follows: Human pregnane X receptor (PXR) small molecule agonists, qHTS cell viability counter screen (AID 1346977). Also: nearly all actives have a fitted effect of over 50% in size. Also: potency is read from the fitted curve at half-maximal effect. The method, boiled down: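 PXR-Luc HepG2 cells (2,000/well, 5% charcoal-stripped FBS) preincubated 5 hr, then exposed to compounds 24 hr at 37 C. Viability read in the same wells by CellTiter-Fluor fluorescence, reagent added at 23 hr, 1 hr incubation.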
A short description of assay [3]: Caspase-3/7 induction in HepG2 cells by small molecules, qHTS assay (AID 1346978). Also: nearly all actives have a fitted effect of over 15% in size. The method, boiled down: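 Wild-type HepG2 cells (2,000/well) were settled 5 h at 37 C, 5% CO2, then exposed to compounds in DMSO for 17 h. Caspase-3/7 activity was read by luminescence 30 min after adding Caspase-Glo 3/7 reagent at room temperature.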
A short description of assay [4]: Caspase-3/7 induction in CHO-K1 cells by small molecules, qHTS cell viability counter screen (AID 1346979). Also: nearly all actives have a fitted effect of over 35% in size. Also: potency is read from the fitted curve at half-maximal effect. In a few lines:
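Wild-type CHO-K1 cells (1,500/well) treated with compound after 5 h plating; after 16 h at 37C, viability read as CellTiter-Fluor fluorescence following 1 h reagent incubation, in the same wells as the caspase read.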

A short description of assay [5]: Caspase-3/7 induction in CHO-K1 cells by small molecules, qHTS assay (AID 1346980). Also: nearly all actives have a fitted effect of over 15% in size. The method, boiled down:
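Wild-type cells were seeded at 1,500 per well and settled 5 hr at 37 C, 5% CO2, then exposed to DMSO-dissolved compounds for 17 hr. Caspase-Glo 3/7 reagent was added, and luminescence was read after 30min at room temperature.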

Assay [6] is described as follows: Caspase-3/7 induction in HepG2 cells by small molecules, qHTS cell viability counter screen (AID 1346981). Also: nearly all actives have a fitted effect of over 30% in size. Also: potency is read from the fitted curve at half-maximal effect. The method, boiled down: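 CellTiter-Fluor fluorescence measured viability in the same wells used for Caspase-Glo 3/7. HepG2 (wild type) at 2,000 cells/well were pre-incubated 5 hr, dosed, and given reagent at 16 hr, with 1 hr further at 37C.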
Assay [7] addresses Nuclear receptor subfamily 1 group I member 2 (Homo sapiens) (UniProt O75469). The experiment in a line: Human pregnane X receptor (PXR) small molecule agonists, qHTS assay (AID 1346982). Also: nearly all actives have a fitted effect of over 35% in size. Also: potency is read from the fitted curve at half-maximal effect. The method, boiled down:
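Agonist mode: luminescence from ONE-Glo after 24 h compound exposure at 37C in HepG2 cells carrying hPXR-responsive CYP3A4 luciferase, plated in charcoal-stripped serum medium 5 h beforehand.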

The target in assay [8] is Cytochrome P450 2D6 (Homo sapiens) (UniProt P10635). Briefly: Cytochrome P450 Family 2 Subfamily D Member 6 (CYP2D6) small molecule antagonists: luciferase reporter qHTS assay (AID 1671196). Also: series mostly up to about 120 µM; nearly all actives have a fitted effect of over 50% in size. The method, boiled down:
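CYP2D6 activity was followed as luminescence from its luciferin product after a 1 h NADPH-driven reaction at room temperature. Enzyme-substrate mix and compound were pre-incubated for 10 min, and the signal was read 20 min after adding detection reagent.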
On the technique in general: In a reporter assay the amount or activity of a reporter protein is the signal.

Assay [9] deals with Cytochrome P450 2C19 (Homo sapiens) (UniProt P33261). The experiment in a line: Cytochrome P450 Family 2 Subfamily C Member 19 (CYP2C19) small molecule antagonists: luciferase reporter qHTS assay (AID 1671197). Also: nearly all actives have a fitted effect of over 65% in size. Also: potency is read from the fitted curve at half-maximal effect. In a few lines:
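Light output is proportional to CYP2C19 activity: proluciferin substrate is converted to luciferin, then detected by a luciferin detection reagent that also stops the 1 h, 37C NADPH-driven reaction. Ketoconazole serves as positive control.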

Assay [10] deals with Cytochrome P450 2C9 (Homo sapiens) (UniProt P11712). Briefly: Cytochrome P450 Family 2 Subfamily C Member 9 (CYP2C9) small molecule antagonists: luciferase reporter qHTS assay (AID 1671198). Also: series mostly up to about 120 µM; nearly all actives have a fitted effect of over 50% in size. In a few lines: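 CYP2C9 activity was measured with a P450-Glo proluciferin substrate. Enzyme–substrate mix was held with compound for 10 min at room temperature, then NADPH regeneration solution was added for 1 h at 37C. Luciferin product was read as luminescence.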
Chain of Cytochrome P450 2C9 (Homo sapiens) (P11712 whole entry, looked up): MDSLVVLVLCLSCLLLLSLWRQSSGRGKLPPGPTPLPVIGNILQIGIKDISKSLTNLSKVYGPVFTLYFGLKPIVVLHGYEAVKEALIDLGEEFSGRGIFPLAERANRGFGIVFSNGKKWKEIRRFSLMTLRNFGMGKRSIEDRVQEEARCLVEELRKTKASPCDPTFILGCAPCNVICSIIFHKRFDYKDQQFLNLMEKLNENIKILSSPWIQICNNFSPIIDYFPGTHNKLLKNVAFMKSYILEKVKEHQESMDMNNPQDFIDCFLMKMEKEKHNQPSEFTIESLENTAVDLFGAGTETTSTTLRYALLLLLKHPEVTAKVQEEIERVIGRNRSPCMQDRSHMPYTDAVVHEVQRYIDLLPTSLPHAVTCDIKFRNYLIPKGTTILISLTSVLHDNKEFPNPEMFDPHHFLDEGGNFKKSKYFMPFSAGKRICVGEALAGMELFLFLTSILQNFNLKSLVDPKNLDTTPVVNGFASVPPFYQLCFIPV

For assay [11], the target named is Cytochrome P450 1A2 (Homo sapiens) (UniProt P05177). The experiment in a line: Cytochrome P450 Family 1 Subfamily A Member 2 (CYP1A2) small molecule antagonists: luciferase reporter qHTS assay (AID 1671199). Also: nearly all actives have a fitted effect of over 50% in size. Also: potency is read from the fitted curve at half-maximal effect. The method, boiled down: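 Luminescence from luciferin formed by CYP1A2 from a proluciferin substrate, read 20 min after detection reagent. Compound was pre-incubated 10 min with enzyme-substrate, and reaction started with NADPH regeneration solution for 1 h at room temperature; furafylline control.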
Chain of Cytochrome P450 1A2 (Homo sapiens) (P05177 whole entry, looked up): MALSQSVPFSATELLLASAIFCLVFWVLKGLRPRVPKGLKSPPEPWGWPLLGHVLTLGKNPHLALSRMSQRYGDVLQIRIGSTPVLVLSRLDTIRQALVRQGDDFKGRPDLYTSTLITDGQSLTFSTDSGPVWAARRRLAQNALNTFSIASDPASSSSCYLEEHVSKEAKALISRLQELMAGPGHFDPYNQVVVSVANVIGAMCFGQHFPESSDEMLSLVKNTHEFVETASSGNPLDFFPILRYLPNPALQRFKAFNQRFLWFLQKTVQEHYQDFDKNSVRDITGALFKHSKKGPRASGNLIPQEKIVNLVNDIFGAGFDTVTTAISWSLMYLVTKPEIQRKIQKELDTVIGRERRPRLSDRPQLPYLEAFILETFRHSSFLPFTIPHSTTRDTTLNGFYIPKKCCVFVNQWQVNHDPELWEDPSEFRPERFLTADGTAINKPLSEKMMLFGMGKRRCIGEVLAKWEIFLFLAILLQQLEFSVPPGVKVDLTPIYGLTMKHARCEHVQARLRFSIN

In assay [12] the target is Voltage-gated inwardly rectifying potassium channel KCNH2 (Homo sapiens) (UniProt Q12809). Briefly: Human Ether-a-go-go-Related Gene (hERG) channel small molecule antagonists: fluorescence cell-based qHTS assay (AID 1671200). The method, boiled down:
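hERG-U2OS cells plated overnight at 37 C, loaded with FluxOR II dye 1 h at RT in dark; after 10 min, thallium stimulus added. Fluorescence (480/540 nm) read kinetically for 2 min at 1 s intervals.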
(In general: hERG is a cardiac potassium channel; its block is linked to QT prolongation.)

The target of assay [13] is Cytochrome P450 3A4 (Homo sapiens) (UniProt P08684). The experiment in a line: Cytochrome P450 Family 3 Subfamily A Member 4 (CYP3A4) small molecule antagonists: luciferase reporter qHTS assay (AID 1671201). The method, boiled down: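 P450-Glo CYP3A4 luminescent assay: compounds preincubated 10 min at room temperature with enzyme and proluciferin substrate, NADPH regeneration added, 1 h room-temperature reaction, stopped with luciferin detection reagent; luminescence read after 20 min. Ketoconazole positive control.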
Chain of Cytochrome P450 3A4 (Homo sapiens) (P08684 whole entry, looked up): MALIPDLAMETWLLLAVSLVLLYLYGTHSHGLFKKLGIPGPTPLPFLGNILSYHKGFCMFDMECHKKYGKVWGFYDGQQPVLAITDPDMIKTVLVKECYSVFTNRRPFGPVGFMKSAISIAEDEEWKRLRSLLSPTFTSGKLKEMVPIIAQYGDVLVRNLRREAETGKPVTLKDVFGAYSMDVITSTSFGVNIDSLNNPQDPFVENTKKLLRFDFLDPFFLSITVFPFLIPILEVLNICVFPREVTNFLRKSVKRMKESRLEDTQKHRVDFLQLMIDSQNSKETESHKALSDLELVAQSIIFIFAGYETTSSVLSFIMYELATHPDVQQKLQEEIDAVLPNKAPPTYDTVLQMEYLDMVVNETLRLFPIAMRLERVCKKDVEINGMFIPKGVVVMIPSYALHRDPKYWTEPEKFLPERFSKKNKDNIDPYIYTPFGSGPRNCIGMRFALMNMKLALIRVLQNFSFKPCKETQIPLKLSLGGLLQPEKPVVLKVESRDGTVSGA

The target in assay [14] is Nuclear receptor subfamily 1 group I member 2 (Rattus norvegicus) (UniProt Q9R1A7). Briefly: Rat pregnane X receptor (rPXR) activation by small molecules, qHTS assay (AID 1346983). Also: nearly all actives have a fitted effect of over 20% in size. The following applies: rPXR luciferase reporter cells, One-Glo luminescence, 24 h; stronger effect = higher value. The method, boiled down:
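Cell-based rPXR luciferase reporter assay, 2,000 cells per well, rested 5hr at 37 C before compound addition in DMSO, then 24 hr at 37 C. One-Glo reagent was added and luminescence read after 30 min at room temperature.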

For assay [15], the target named is Nuclear receptor subfamily 1 group I member 2 (Homo sapiens) (UniProt O75469). The experiment in a line: CYP3A4 induction through human pregnane X receptor (PXR) by small molecules, qHTS assay (AID 1346984). Also: nearly all actives have a fitted effect of over 40% in size. The method, boiled down:
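Read-out is luminescence after One-Glo addition, following a 3 hr, 37C incubation with Luciferin-IPA CYP3A4 substrate (3uM final). Before that, compounds were on DPX-2 cells (HepG2 co-transfected with PXR element plus CYP3A4-promoter luciferase) for 24 hr at 37C.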

Assay [16] shares this target. Briefly: Human pregnane X receptor (PXR) activation by small molecules, qHTS assay (AID 1346985). Also: nearly all actives have a fitted effect of over 40% in size. The method, boiled down: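 DPX-2 cells (HepG2 co-transfected with a PXR response element and a CYP3A4-promoter luciferase construct) were seeded at 2,000 per well, rested 5 hr at 37C, then exposed to DMSO-dissolved compounds for 24 hr. Activation was read as luciferase luminescence.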

Each structure is given as a SMILES string. Values joined by “and” are separate entries in the source; they are usually repeats but may differ in a detail not shown here. Equal entries are not always repeated. Results filed as inconclusive are left out. A structure can be active in one record and inactive in another. Active and inactive are the calls of the source. Unless noted, calls follow the shape of the dose curve; as a rule, active = well fitted curve in the direction sought with a large enough effect in the repeat runs; inconclusive = weak or mixed curves; inactive = no such curve, though single readings can be large; an effect the other way counts as inactive or inconclusive.
% is scaled to controls: 0 for no effect and ±100 for the full control effect.

Chain of Voltage-gated inwardly rectifying potassium channel KCNH2 (Homo sapiens) (Q12809 whole entry, looked up): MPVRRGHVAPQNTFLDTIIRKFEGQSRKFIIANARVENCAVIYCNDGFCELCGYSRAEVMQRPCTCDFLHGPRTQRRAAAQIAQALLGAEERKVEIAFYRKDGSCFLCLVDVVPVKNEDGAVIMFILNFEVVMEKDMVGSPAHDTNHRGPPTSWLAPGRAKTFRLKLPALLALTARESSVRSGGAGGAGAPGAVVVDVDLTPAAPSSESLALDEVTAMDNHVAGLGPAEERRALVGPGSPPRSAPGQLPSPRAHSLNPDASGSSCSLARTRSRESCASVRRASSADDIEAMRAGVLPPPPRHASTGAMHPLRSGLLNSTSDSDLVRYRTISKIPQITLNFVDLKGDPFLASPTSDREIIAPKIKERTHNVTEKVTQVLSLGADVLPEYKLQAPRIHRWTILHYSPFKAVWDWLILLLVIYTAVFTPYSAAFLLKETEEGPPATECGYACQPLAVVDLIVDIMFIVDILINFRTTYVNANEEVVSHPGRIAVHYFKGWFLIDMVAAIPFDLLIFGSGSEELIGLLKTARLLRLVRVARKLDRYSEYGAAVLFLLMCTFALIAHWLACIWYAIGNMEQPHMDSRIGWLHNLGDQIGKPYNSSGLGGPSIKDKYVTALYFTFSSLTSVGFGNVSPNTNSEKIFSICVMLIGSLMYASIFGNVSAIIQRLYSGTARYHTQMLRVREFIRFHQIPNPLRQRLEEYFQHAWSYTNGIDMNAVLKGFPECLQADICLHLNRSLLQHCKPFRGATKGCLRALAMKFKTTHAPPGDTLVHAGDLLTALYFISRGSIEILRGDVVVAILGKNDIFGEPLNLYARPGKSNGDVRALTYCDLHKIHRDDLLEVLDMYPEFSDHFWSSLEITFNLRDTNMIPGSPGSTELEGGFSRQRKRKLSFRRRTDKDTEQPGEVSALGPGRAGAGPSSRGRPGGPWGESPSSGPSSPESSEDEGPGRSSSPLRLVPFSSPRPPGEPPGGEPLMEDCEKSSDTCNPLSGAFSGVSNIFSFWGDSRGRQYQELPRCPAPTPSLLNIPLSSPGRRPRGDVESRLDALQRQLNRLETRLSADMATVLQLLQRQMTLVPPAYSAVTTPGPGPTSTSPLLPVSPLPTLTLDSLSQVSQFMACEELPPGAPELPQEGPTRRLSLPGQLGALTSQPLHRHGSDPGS
Chain of Cytochrome P450 2D6 (Homo sapiens) (P10635 whole entry, looked up): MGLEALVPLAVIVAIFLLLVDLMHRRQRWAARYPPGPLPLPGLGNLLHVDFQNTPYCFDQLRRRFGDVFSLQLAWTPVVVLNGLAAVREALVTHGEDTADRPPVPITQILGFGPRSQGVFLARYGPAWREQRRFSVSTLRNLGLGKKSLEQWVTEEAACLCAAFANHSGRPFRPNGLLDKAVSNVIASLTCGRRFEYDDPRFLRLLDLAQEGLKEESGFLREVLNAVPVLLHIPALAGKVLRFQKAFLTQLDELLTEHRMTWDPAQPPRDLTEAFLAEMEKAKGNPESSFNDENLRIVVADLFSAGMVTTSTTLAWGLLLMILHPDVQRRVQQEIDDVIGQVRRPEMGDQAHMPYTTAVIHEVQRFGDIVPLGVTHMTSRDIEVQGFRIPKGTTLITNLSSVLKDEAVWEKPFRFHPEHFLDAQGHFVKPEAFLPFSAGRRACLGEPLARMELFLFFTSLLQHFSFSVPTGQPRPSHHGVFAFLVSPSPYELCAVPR
Chain of Cytochrome P450 2C19 (Homo sapiens) (P33261 whole entry, looked up): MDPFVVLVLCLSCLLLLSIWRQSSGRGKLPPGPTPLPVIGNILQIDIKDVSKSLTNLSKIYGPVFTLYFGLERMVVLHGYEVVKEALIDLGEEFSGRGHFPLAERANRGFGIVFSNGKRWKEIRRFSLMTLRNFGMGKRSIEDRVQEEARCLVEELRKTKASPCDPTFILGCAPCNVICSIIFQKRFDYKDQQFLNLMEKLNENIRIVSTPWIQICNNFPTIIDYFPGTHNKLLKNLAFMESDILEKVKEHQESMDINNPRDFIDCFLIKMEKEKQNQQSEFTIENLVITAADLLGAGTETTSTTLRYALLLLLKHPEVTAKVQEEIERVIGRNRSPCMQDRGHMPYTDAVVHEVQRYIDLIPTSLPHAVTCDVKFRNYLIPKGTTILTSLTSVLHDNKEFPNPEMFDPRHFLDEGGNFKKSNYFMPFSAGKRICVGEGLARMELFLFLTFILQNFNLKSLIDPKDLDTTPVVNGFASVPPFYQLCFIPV
Chain of Thyrotropin-releasing hormone receptor (Homo sapiens) (P34981 whole entry, looked up): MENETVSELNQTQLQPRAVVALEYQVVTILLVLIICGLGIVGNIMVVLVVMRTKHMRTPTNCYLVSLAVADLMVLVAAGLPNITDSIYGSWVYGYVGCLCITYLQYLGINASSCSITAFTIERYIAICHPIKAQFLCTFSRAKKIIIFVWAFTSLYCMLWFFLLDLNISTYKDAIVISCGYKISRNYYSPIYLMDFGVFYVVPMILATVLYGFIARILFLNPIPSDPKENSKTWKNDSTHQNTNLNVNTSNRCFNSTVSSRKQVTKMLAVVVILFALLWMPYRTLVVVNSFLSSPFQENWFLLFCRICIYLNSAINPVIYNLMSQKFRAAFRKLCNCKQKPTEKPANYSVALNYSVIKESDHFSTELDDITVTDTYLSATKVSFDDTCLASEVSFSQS
Chain of Nuclear receptor subfamily 1 group I member 2 (Homo sapiens) (O75469 whole entry, looked up): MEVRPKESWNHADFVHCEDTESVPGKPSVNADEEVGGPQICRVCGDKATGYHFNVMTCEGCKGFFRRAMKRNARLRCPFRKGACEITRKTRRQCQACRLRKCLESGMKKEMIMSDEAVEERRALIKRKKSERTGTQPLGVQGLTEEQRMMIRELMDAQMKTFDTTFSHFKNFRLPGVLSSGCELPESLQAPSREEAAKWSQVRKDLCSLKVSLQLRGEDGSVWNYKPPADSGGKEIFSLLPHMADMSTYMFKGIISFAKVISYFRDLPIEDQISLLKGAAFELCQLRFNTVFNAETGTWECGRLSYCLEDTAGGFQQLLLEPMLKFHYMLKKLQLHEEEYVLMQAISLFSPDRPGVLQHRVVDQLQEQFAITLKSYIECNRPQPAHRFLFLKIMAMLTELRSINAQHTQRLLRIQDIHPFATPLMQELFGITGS
Chain of Nuclear receptor subfamily 1 group I member 2 (Rattus norvegicus) (Q9R1A7 whole entry, looked up): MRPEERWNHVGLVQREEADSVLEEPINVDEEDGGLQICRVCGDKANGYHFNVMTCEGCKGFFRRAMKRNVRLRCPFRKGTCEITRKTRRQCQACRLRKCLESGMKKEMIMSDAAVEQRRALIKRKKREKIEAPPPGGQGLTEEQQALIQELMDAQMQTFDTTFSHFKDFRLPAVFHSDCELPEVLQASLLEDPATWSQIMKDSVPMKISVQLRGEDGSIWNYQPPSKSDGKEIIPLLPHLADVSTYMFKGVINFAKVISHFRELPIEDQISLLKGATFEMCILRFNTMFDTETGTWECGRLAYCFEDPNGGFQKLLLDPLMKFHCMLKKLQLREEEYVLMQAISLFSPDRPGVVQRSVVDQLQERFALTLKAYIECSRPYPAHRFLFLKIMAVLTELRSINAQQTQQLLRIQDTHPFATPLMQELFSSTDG

`CC(=O)CCC=C(C)C`: the molecule was called inactive in [1] and in assay [5]. Further, the Potency entry in assay [2], in [3], in [4], in assay [6], in [7] and in assay [8] was “inactive” each time. Further, the Potency entry in [9], in assay [10], in [11], in [12] and in [13] was “inactive” each time.
As to `COc1ccc(CCC(C)=O)cc1`, the molecule was classed as inactive in [1] and in assay [5]. In addition, the Potency result in assay [2], in assay [3], in [4], in assay [6], in assay [7] and in assay [8] was “inactive” throughout. Further, the Potency result in [10], in assay [12] and in assay [13] was “inactive” each time. The Potency in [9] is 28.3 µM (active) and inactive; in assay [11], 22.4 µM (active) and 20.4 µM (active).
As to `CCO[Si](CCCN)(OCC)OCC`, the result in assay [1] and in [5] was inactive. For the same molecule, the Potency result in assay [2], in assay [3], in [4], in assay [6], in [7] and in assay [8] was “inactive” each time. Also, the Potency result in assay [9], in assay [10], in assay [11], in assay [12] and in [13] was “inactive” each time.
For the molecule `CC(C)(C)c1cc(Cc2cc(C(C)(C)C)c(O)c(C(C)(C)C)c2)cc(C(C)(C)C)c1O`, the molecule was classed as inactive in assay [1] and in assay [5]. In addition, the Potency result in assay [2], in assay [3], in assay [4], in assay [6], in assay [7] and in assay [8] was “inactive” each time. For the same molecule, the Potency result in assay [9], in assay [10], in assay [12] and in assay [13] was “inactive” throughout. The Potency result in assay [11] is “inactive and 71 µM (active)”.
Take `Cc1ccc(S(=O)(=O)N=C=O)cc1`: the outcome in assay [1] and in assay [5] was inactive. Besides, the Potency in assay [2] was 28.2 µM (active) and inactive; in [4], 6.73 µM (active) and inactive; in assay [6], 53.4 µM (active) and inactive. Moreover, the Potency result in [3], in assay [7], in assay [8], in [9], in [10] and in assay [11] was “inactive” in each case. The Potency entry in assay [12] and in assay [13] was “inactive” in each case.
Take `CC(C)OP(=O)(CP(=O)(OC(C)C)OC(C)C)OC(C)C`: the outcome in [1] and in assay [5] was inactive. Further, the Potency entry in assay [2], in assay [3], in [4], in [6], in assay [8] and in [10] was “inactive” in each case. For the same molecule, the Potency result in [11] and in assay [12] was “inactive” in each case. Further, the Potency in [7] was 27.3 µM (active) and inactive; in [9] it was 35.6 µM (active) and inactive.
As for `Cc1ccc(C(C)C)c(O)c1`, the call in assay [1], in [5] and in assay [16] was inactive. For the same molecule, the Potency entry in assay [2], in assay [3], in assay [4], in assay [6], in assay [7] and in [15] was “inactive” in each case. For the same molecule, the Potency result in assay [8], in assay [12] and in assay [13] was “inactive” each time. Also, the max activation in assay [14] was -2.47% (inactive). In addition, the Potency was 71 µM (active) and 34.7 µM (active) in assay [9]; 31.7 µM (active) and 15.5 µM (active) in assay [11].
With `C=Cc1ccc(C)cc1`, the result in [1] and in [5] was inactive. In addition, the Potency result in assay [2], in [3], in [4], in [6], in assay [7] and in assay [8] was “inactive” each time. For the same molecule, the Potency result in assay [9], in assay [10], in [11], in assay [12] and in [13] was “inactive” in each case.
As to `CC(C)CC(=O)CC(C)CC(C)C` (stereo not drawn), the outcome in assay [1] and in assay [5] was inactive. Further, the Potency result in [2], in assay [3], in assay [4], in [6], in assay [7] and in [8] was “inactive” each time. Further, the Potency entry in assay [10], in assay [11], in [12] and in assay [13] was “inactive” in each case. The Potency in assay [9] is 79.2 µM (active) and inactive.
